From PubChem BioAssay AID687026 (Broad Institute, 2013)
Potency and affinity values are given separately. Values without a mark were called inactive. Calls of active or inactive are those of the source. The rule behind the calls is not given here.

Test: CEM21 cell cytotoxicity, dose response, cytotoxicity control, plate reader, dry powder (AID 687026)
Conditions: CEM21 cells cytotoxicity; series mostly up to 35 µM; activity change, negative = cytotoxicity: at the top concentration

| SMILES | activity change, negative = cytotoxicity | outcome |
| --- | --- | --- |
| Cc1noc(C)c1S(=O)(=O)Nc1cccc2c1O[C@@H](CN(C)Cc1ccc(C(F)(F)F)cc1)[C@H](C)CN([C@H](C)CO)C2=O | 4.5% |  |
| Cc1ccc(S(=O)(=O)N(C)C[C@@H]2Oc3ccc(NS(=O)(=O)c4c(C)noc4C)cc3CC(=O)N([C@H](C)CO)C[C@@H]2C)cc1 | 0.887% |  |
| CO[C@@H]1CN(C)C(=O)c2ccc(NC(=O)Nc3cccc(F)c3)cc2OC[C@@H](C)N(C(=O)Nc2cccc(F)c2)C[C@H]1C | -9.29% |  |
| CCOc1ccc(S(=O)(=O)NCc2ccccn2)cc1 |  | inactive |
| Cc1noc(C)c1S(=O)(=O)Nc1cccc2c1O[C@H](CN(C)Cc1ccc(C(F)(F)F)cc1)[C@@H](C)CN([C@H](C)CO)C2=O | 4.39% |  |
| Cc1noc(C)c1S(=O)(=O)Nc1cccc2c1O[C@H](CN(C)Cc1ccc(C(F)(F)F)cc1)[C@H](C)CN([C@H](C)CO)C2=O | -7.43% |  |
| COc1ccccc1CCNCc1ccc(OC)c(OCc2ccccc2)c1 | -12.2% |  |
| CCOc1ccc(S(=O)(=O)NCc2ccccc2)cc1 | -11.5% |  |
